Sampled rows, rich in hits. Any-hit rate of the full collection: about 8%.
FMDV inh: foot and mouth disease virus antiviral activity. Potency, µM (top dose mostly 57.9 µM), without a hit: at the highest dose activity change, negative = inhibition, hits mostly inhibitors. FMDV antiviral cell-based qHTS. 410,000 compounds, 1.2% hits; calls by dose curve; tested in HEK293T cells; further: read-out not given here; potency means the concentration at half of the fitted maximal effect; on the % scale 0 is the no-effect control and ±100 the full control effect; nearly all actives have a fitted effect of over 45% in size
HCMV antiviral: inhibitors of human cytomegalovirus. HFF cells, HCMV-luciferase reporter, 72 h; active compounds read low. AID 1259415. 410,000 compounds, 4.5% hits. activity change, negative = inhibition, % at 57.5 µM; in the data active means activity change below about -60%; inconclusive means no clear call, values can overlap the other calls; inactive means above about -39%; further: on the % scale 0 is the no-effect control and ±100 the full control effect
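HFF cells seeded 16 h at 37C, treated with compounds, infected with luciferase-reporter HCMV at MOI 1 PFU/cell; luciferase read at 72 h post infection, normalized to buffer-only and Salinomycin controls.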
HCV inh: inhibitors of hepatitis C virus infection | Huh7.5.1 HCVcc-Cre infection, luciferase reporter, 44 h | Potency, µM (doses to about 41.8 µM), for inactives: top-dose activity change, negative = inhibition, usual class: inhibitors | 340,000 compounds, 3.4% hits; active means well fitted inhibition curve with a large enough effect; inconclusive means small, poorly fitted or top-dose-only effect, or another doubt; inactive means no such curve, though single readings can be large or run the other way; further: potency means the concentration at half of the fitted maximal effect; on the % scale 0 is the no-effect control and ±100 the full control effect
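Infectious HCVcc-Cre (~0.5 moi) was added to cells just after compound, with cells seeded 4 h earlier at 1,000 per well. Luciferase activity after 44 h culture reported infection; substrate was incubated 15 min at room temperature before reading.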
MARV entry inh: inhibitors of Marburg virus binding or cell entry. Marburg virus pseudotyped entry inhibition, cell reporter. Potency, µM (doses to about 37.8 µM), inactives show at the highest dose activity change, negative = inhibition, most hits filed as inhibitors. 300,000 compounds, 1.8% hits. AID 540276; calls by dose curve; tested in HEK293 cells; further: potency means the concentration at half of the fitted maximal effect; on the % scale 0 is the no-effect control and ±100 the full control effect
SARS PLpro yeast: blocks SARS-CoV papain-like protease in a yeast assay. S. cerevisiae expressing SARS-CoV PLpro, growth rescue. Potency, µM (doses to about 32.9 µM), without a hit: at the top dose activity, positive = growth rescue, actives largely listed as activators. 330,000 compounds, 0.19% hits. AID 485353; calls by dose curve; further: potency means the concentration at half of the fitted maximal effect; 0% is about no effect; nearly all actives have a fitted effect of over 55% in size
Lassa entry inh: Lassa virus entry inhibition | Lassa virus pseudotype entry inhibition, cell reporter | Potency, µM (titrated, usually from 37.9 µM), for inactives: at the top dose activity change, negative = inhibition, hits mostly inhibitors | 300,000 compounds, 1.2% hits | AID 540256; calls by dose curve; tested in HEK293 cells; further: potency means the concentration at half of the fitted maximal effect; on the % scale 0 is the no-effect control and ±100 the full control effect; nearly all actives have a fitted effect of over 50% in size
The depositor's hits bear a star; ? = inconclusive; nt = no result given; [ ] = another dose, or the depositor's remark.

SMILES	FMDV inh	HCMV antiviral	HCV inh	MARV entry inh	SARS PLpro yeast	Lassa entry inh
CN(C)S(=O)(=O)c1ccc(Cl)c(NC(=O)CN2CCCCCC2)c1	-17%	?	-17%	-13%[46.1 µM]	0%	-8%
COc1ccc(C2=NCC(C)n3c2c2ccc(OC)cc2[n+]3[O-])cc1 (stereo not given)	nt	33	nt	nt	nt	nt
Cc1ccc2c(CC(=O)Nc3ccc(S(=O)(=O)N4CCCCC4C)cc3)coc2c1 (stereo not given)	14%	0	nt	-6%[46.1 µM]	nt	-21%[46.1 µM]
Cc1nn(C(C)C)c(C)c1CN1CCCC(C(=O)c2cccc(OC(C)C)c2)C1 (stereo not given)	?	-32	?	13µM*	-2%	?
Cc1ccc(C)c(SCC(=O)OC/C(O)=C(\C#N)c2nc3ccccc3[nH]2)c1	-17%	-102*	24%	?	0%	-26%[46.1 µM]
Cc1ccc(-c2cc(-c3ccccc3)cc(-c3ccccc3)[n+]2-c2ccccc2C(=O)O)cc1	?	-67*	?	nt	0%	nt
O=S(=O)(NCCCc1ccccc1)c1cccc2nsnc12	3%	-18	-3%	9%	1%	1%
Fc1ccc(-c2noc(-c3ccc4c(c3)CCO4)n2)cc1	-44%	43	-1%	?	-1%	10µM*
COc1ccc([N+](=O)[O-])cc1NC(=S)Nc1ccccc1	-24%	44	4%	5%	-3%	9%
CCc1ccccc1Nc1cc(C(=O)NCc2ccc(C)cc2)c2ccccc2n1	-3%	1	nt	-25%[46.1 µM]	nt	0%[46.1 µM]
O=C1CSC(=Nc2ccc(O)cc2)N1	7%	25	8%	nt	1%	nt
O=C(COC(=O)C12CC3CC(CC(C3)C1)C2)Nc1ccc([N+](=O)[O-])cc1Cl	0%	-12	0%	?	-5%	-19%
COC(=O)CC1=C(C(=O)OC)[C@H](c2ccc3c(c2Cl)OCO3)C(C#N)=C(N)O1	nt	nt	nt	7%	nt	nt
COc1ccc(Nc2c3c(nc4ccc(NC(=O)c5cc(Cl)ccc5OC)cc24)CCCC3)cc1OC	32µM*	-108*	nt	?	nt	?
Cc1nn(Cc2cccc(C(=O)NC34CC5CC(CC(C5)C3)C4)c2)c(C)c1Br	?	-39	14µM*	?	-52%	?
COc1ccc(-c2nnc3sc(COc4ccc(C)cc4)nn23)cc1	-3%	-3	23%	-1%	-14%	13µM*
CCCOc1cccc(C(=O)Nc2cccc(NC(=O)c3ccco3)c2)c1	-25%	-8	25µM*	5%[46.1 µM]	-5%	-16%
O=C1NC[C@H](CCCCN2C[C@H](Cc3ccc(O)cc3)N(CC3CCCCC3)C(=O)C2=O)N(Cc2ccccc2)C1=O	-18%	-75*	nt	nt	nt	nt
COc1ccc(O[C@H]2C=C[C@@H](c3ccccc3)O[C@@H]2CO/N=C(\C)CCN2CCCCc3nc(C)c(C)cc32)cc1	nt	40	-4%[8.37 µM]	?	-10%	5%
CNCCNS(=O)(=O)c1cccc2cnccc12	-11%	nt	nt	?	nt	9%
CCCNC(=O)N1[C@@H]2Cn3c(cccc3=O)[C@H]1[C@@H](C(=O)NCC(F)(F)F)[C@@H]2CO	nt	9	nt	nt	nt	nt
Cc1ccc(CNCc2c(C(=O)O)n(Cc3ccc(C)cc3)c3cc(C)ccc23)cc1	-16%	-107*	nt	nt	nt	?
NC[C@H]1O[C@@H](n2ccc(N)nc2=O)[C@H](O)[C@@H]1O	-13%	-87*	nt	nt	nt	nt
O=C(NN=Cc1ccc(N(CCCl)CCCl)cc1Cl)c1cccnc1	-27%	16	?	1.6µM*	nt	?
CCCCc1ccc(NC(=O)C(=O)NCCN2CCN(Cc3ccc([N+](=O)[O-])cc3)CC2)cc1	?	-60*	?	nt	-2%	nt
SMILES	FMDV inh	HCMV antiviral	HCV inh	MARV entry inh	SARS PLpro yeast	Lassa entry inh
CCN(Cc1ccccc1OC)CC1CCCN(CCc2cccc(OC)c2)C1 (stereo not given)	-16%	42	?	?	-2%	?
O=C(N/N=C/c1cc(Br)c(O)c(Br)c1O)c1cccnc1	-3%	5	?	nt	5%	nt
COc1cc(OC)c(NC(=O)N2CCc3c([nH]c4ccccc34)C2c2ccccc2F)cc1Cl (stereo not given)	-18%	?	nt	nt	nt	?
Cc1ccc(NC(=O)CN2C(=O)COc3ccc(S(=O)(=O)N4CCCC4)cc32)cc1C	-14%	44	-12%	3%[46.1 µM]	1%	?
Nc1nc(CN2CCN(c3ccccc3)CC2)nc(Nc2ccc(Cl)cc2)n1	32µM*	-65*	13µM*	nt	-1%	nt
CC(C)c1ccc(Nc2cc3c(cn2)cc(-c2ccccc2)n3C)cc1	nt	-21	nt	nt	nt	nt
CC(C)C[C@H](N)CSSC[C@@H](N)CC(C)C	nt	nt	nt	1.3µM*	nt	nt
O=C(CSc1nc(C2CC2)nc2ccccc12)Nc1ccccc1N1CCOCC1	25µM*	-72*	?	nt	-3%	nt
C[N+](C)(CCOc1ccccc1)Cc1ccccc1	-29%	15	-27%	nt	nt	nt
COc1ccc2c(c1)C(n1c(C)ccc1C)C(=O)N2C (stereo not given)	nt	-6	nt	nt	nt	nt
COCCCNC(=O)c1ccc([N+](=O)[O-])cc1	9%	0	5%	1%[46.1 µM]	-2%	-1%[46.1 µM]
CCCNC(=O)c1cccc(Cn2nc(C)c(Br)c2C)c1	-19%	25	?	-22%[46.1 µM]	-15%	-2%
COc1ccc2ccccc2c1/C=N/NC(=O)c1cccc(C)c1	-7%	7	11µM*	nt	nt	nt
CC1=C(O)C(=O)C=C2C1=CC=C1[C@]2(C)CC[C@@]2(C)C3C[C@](C)(C(=O)O)CC[C@@]3(C)CC[C@@]12C (stereo not given in full)	4µM*	nt	nt	nt	nt	nt
O=C1C=CC(=O)N1CCNc1ncc(C(F)(F)F)cc1Cl	32µM*	-96*	?	?	-5%	?
Cc1ccc(Cn2c(=N)n(CC(=O)c3ccc([N+](=O)[O-])cc3)c3ccccc32)cc1	?	-92*	?	?	6%	-21%
c1ccc2[nH]c(-c3cscn3)nc2c1	27%	-90*	-12%[8.37 µM]	22%	-9%	27%
CC1CCN(C(=O)c2ccc(CNS(=O)(=O)c3ccc(C(C)(C)C)cc3)cc2)CC1	-9%	-37	22µM*	nt	-7%	nt
CCOc1ccccc1CNC(=O)CCCn1c(=O)c2cccn2c2ccc(F)cc21	?	33	nt	nt	nt	0%[46.1 µM]

Bioassay records from PubChem BioAssay.
